The nature of assay [1]: antimalarial activity against Dd2 strain (AID 2302;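 active = growth inhibition above 50% at the single 2 µM test dose, taken to imply half-maximal potency below 2 µM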;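 also: 0% = DMSO untreated growth and 100% = chloroquine plus artemisinin killed control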). Conditions: P. falciparum Dd2 in RBCs, LDH growth readout, 72 h; at 2 µM; stronger effect = higher value.
Assay [2] can be described thus: human hepatoma cell viability loss – ATP luminescence, cytotoxicity control for P. falciparum antimalarial project, primary screen (AID 2303;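 active = inhibition above 50%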;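 also: 0% = DMSO wells and 100% = digitonin-killed cells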). Conditions: HepG2 viability, 24-48 h, at 10 µM, stronger effect = higher value.
The target in assay [3] is L-lactate dehydrogenase (Plasmodium falciparum (isolate CDC / Honduras)) (UniProt Q27743). Kind of assay: PfLDH activity inhibition – cell lysate, 3D7 strain, counter-screen for P. falciparum growth inhibition project (AID 2304).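 Also: 0% = vehicle and 100% = reference inhibitor.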 Conditions: P. falciparum 3D7 crude extract, LDH APAD/NBT absorbance; at 2 µM; stronger effect = higher value.
A short description of assay [4]: inhibition of 3D7 malaria parasite growth – strain 3D7 (AID 2306).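 Also: 0% = DMSO wells and 100% = chloroquine plus artemisinin control wells.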 The following applies: P. falciparum 3D7 erythrocytic growth, LDH absorbance, 72 h; at 2 µM; stronger effect = higher value.
Assay [5] concerns the target Calcium-dependent protein kinase 1 (Plasmodium falciparum (isolate 3D7)) (UniProt P62344). Nature of the assay: PfCDPK1 kinase inhibitors, biochemical, TCAMS library (AID 1159585; cut-off not given, nearly all actives have IC50 up to about 0.98 µM;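 also: inhibitors leave more ATP so luminescence rises with inhibition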). Conditions: recombinant PfCDPK1, Kinase-Glo ATP depletion luminescence.
In assay [6] the target is Plasmodium falciparum protein kinase 6 (PK6, PF3D7_1337100) (UniProt Q8IDW1). Kind of assay: PfPK6 kinase inhibitors, biochemical, TCAMS library (AID 1159586). The following applies: recombinant PfPK6, Kinase-Glo ATP depletion luminescence.
In assay [7] the target is Protein kinase 7 (PK7), Plasmodium falciparum 3D7 (PF3D7_0213400) (UniProt Q7YTF7). Nature of the assay: inhibition of Plasmodium PK7 catalytic activity – biochemical, TCAMS antimalarial set, Kinase-Glo luminescence (AID 1159587). The following applies: recombinant PfPK7, Kinase-Glo ATP depletion luminescence.
In assay [8] the target is Calcium-dependent protein kinase 4 (Plasmodium falciparum (isolate 3D7)) (UniProt Q8IBS5). Nature of the assay: PfCDPK4 kinase inhibitors, biochemical, TCAMS library (AID 1159588; cut-off not given, nearly all actives have IC50 up to about 0.91 µM). Conditions: recombinant PfCDPK4, Kinase-Glo ATP depletion luminescence.

A number with no mark means an inactive call. For some assays here: Measured potencies and affinities stand elsewhere. Activity calls are given as the source filed them. Unless noted, no rule for the calls is given here.

Sequence of Protein kinase 7 (PK7), Plasmodium falciparum 3D7 (PF3D7_0213400) (Q7YTF7 1-343): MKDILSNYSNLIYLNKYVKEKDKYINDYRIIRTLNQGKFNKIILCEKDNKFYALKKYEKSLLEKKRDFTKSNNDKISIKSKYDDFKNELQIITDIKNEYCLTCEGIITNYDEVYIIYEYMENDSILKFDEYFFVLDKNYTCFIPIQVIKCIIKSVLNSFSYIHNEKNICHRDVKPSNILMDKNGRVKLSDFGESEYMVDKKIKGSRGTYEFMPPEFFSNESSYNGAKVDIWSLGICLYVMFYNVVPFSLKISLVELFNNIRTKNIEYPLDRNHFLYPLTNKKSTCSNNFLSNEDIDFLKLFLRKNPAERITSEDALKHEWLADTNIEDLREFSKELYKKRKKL
Sequence of Calcium-dependent protein kinase 4 (Plasmodium falciparum (isolate 3D7)) (Q8IBS5 whole entry, looked up): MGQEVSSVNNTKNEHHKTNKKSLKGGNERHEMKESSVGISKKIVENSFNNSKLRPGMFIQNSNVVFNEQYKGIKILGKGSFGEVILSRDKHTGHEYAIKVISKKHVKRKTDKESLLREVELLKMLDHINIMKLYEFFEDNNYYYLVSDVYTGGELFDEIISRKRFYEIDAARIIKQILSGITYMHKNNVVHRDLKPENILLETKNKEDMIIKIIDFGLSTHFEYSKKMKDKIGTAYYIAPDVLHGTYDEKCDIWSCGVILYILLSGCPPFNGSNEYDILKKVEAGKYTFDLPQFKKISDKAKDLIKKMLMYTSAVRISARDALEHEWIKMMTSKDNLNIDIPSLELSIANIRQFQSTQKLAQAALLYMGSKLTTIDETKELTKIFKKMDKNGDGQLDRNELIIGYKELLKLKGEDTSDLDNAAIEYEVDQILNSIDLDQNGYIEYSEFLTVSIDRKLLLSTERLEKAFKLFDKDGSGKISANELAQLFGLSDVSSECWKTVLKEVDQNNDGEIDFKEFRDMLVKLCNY
Sequence of Calcium-dependent protein kinase 1 (Plasmodium falciparum (isolate 3D7)) (P62344 whole entry, looked up): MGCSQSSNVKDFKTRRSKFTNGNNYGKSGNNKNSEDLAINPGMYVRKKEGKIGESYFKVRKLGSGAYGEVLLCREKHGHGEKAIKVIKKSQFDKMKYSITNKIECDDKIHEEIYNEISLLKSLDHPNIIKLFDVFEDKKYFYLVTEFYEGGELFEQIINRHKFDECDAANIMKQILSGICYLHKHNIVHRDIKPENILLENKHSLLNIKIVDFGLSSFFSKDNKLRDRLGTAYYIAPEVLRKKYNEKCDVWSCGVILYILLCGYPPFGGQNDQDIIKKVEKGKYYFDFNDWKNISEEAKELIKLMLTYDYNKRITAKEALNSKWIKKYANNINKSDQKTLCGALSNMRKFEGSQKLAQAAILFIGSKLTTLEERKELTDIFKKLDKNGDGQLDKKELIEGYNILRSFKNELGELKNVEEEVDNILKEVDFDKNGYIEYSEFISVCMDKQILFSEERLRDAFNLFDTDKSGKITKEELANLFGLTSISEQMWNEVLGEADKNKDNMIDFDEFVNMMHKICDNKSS
Sequence of Plasmodium falciparum protein kinase 6 (PK6, PF3D7_1337100) (Q8IDW1 1-305): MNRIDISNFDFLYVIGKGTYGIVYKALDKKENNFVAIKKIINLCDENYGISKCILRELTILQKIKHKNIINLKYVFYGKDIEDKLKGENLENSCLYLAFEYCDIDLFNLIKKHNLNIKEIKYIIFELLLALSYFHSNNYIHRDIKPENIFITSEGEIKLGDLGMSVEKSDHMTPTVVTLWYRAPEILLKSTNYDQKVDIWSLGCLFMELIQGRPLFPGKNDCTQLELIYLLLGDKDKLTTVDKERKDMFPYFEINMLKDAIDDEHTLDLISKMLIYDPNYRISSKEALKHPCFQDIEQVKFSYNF
Sequence of L-lactate dehydrogenase (Plasmodium falciparum (isolate CDC / Honduras)) (Q27743 whole entry, looked up): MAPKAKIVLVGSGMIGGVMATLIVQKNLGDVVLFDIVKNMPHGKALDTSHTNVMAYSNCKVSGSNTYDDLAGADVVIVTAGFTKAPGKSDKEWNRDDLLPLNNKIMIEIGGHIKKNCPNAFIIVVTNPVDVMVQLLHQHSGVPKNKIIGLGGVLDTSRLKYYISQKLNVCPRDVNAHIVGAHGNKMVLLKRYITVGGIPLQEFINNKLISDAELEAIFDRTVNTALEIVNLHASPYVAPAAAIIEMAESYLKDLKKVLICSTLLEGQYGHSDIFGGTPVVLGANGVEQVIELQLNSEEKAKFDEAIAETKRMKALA

For `CN(CCN(C)CC(O)c1ccc(Cl)c(Cl)c1)CC(O)c1ccc(Cl)c(Cl)c1` (configuration not stated), the figures for the growth inhibition in assay [1] and in assay [4] were 73% (active) and 91% (active), respectively. Moreover, the inhibition in assay [2] is 22%; in assay [3], -2%. The outcome in assay [5], in assay [6], in assay [7] and in assay [8] was inactive.

For the molecule `O=C(n1c(-c2cc3ccccc3n2C(=O)C(F)(F)F)cc2ccccc21)C(F)(F)F`, the growth inhibition is 80% (active) in assay [1] and 94% (active) in assay [4]. Besides, the inhibition in assay [2] was 30%; in assay [3], 5%. The result in assay [5], in assay [6], in assay [7] and in assay [8] was inactive.

Take `CC(C)Cn1c(Sc2ccc(C#N)c([N+](=O)[O-])c2)nnc1-c1ccccc1`: the results for the growth inhibition in assay [1] and in assay [4] were 12% and 83% (active), respectively. The inhibition is 17% in assay [2] and 2% in assay [3]. In addition, the result in assay [5], in assay [6], in assay [7] and in assay [8] was inactive.

For the molecule `N#Cc1ccc2c(c1)CCN(CCC1CCC(NC(=O)/C=C/c3ccc(F)c4ccccc34)CC1)CC2` (configuration not stated), the growth inhibition in assay [1] is 19%; in assay [4], 95% (active). Moreover, the inhibition in assay [2] was 29%; in assay [3] it was -2%. Besides, the outcome in assay [5], in assay [6], in assay [7] and in assay [8] was inactive.

With `N#Cc1ccc(CN2CCCN(Cc3cccc(NC(=O)c4cc5ccccc5s4)c3)CC2)cc1`, the growth inhibition is 36% in assay [1] and 97% (active) in assay [4]. For the same molecule, the results for the inhibition in assay [2] and in assay [3] were 31% and 0%, respectively. Also, the result in assay [5], in assay [6], in assay [7] and in assay [8] was inactive.

In the case of `CCCCNC(=O)c1[nH]c2c(NC(=O)COc3ccccc3)cccc2c1-c1cccc(NC(=O)C(N)CO)c1` (configuration not stated), the growth inhibition in assay [1] was -3%; in assay [4] it was 87% (active). For the same molecule, the inhibition in assay [2] is 11%; in assay [3] it was -3%. For the same molecule, the outcome in assay [5], in assay [6], in assay [7] and in assay [8] was inactive.

For `O=C(Nc1ccc(-c2nc3ccccc3[nH]2)cc1)c1cncc(Br)c1`, the growth inhibition in assay [1] is 49%; in assay [4], 95% (active). For the same molecule, the inhibition in assay [2] was 35%; in assay [3], 1%. Also, the outcome in assay [5], in assay [6], in assay [7] and in assay [8] was inactive.

For the molecule `CCOc1cc(C(=O)NC2CCN(Cc3ccccc3)CC2)ccc1-c1nc2cc(Cl)c(Cl)cc2[nH]1`, the values for the growth inhibition in assay [1] and in assay [4] were 99% (active) and 101% (active), respectively. In addition, the inhibition in assay [2] is 24%; in assay [3], 2%. Besides, the outcome in assay [5], in assay [6], in assay [7] and in assay [8] was inactive.

Take `COc1ccc2nc(C)cc(Nc3ccc(Cl)cc3)c2c1`: the growth inhibition is 3% in assay [1] and 89% (active) in assay [4]. Besides, the inhibition in assay [2] was 10%; in assay [3] it was -2%. The outcome in assay [5], in assay [6], in assay [7] and in assay [8] was inactive.

As for `Cc1ccc(Nc2nc(C)cc(Nc3cccc(C#N)c3)n2)cc1`, the values for the growth inhibition in assay [1] and in assay [4] were 96% (active) and 101% (active), respectively. Besides, the results for the inhibition in assay [2] and in assay [3] were 14% and 4%, respectively. In addition, the outcome in assay [5], in assay [6], in assay [7] and in assay [8] was inactive.

As to `CCCCOC(=O)c1ccc(Nc2cc(C)nc3ccc(OC)cc23)cc1`, the values for the growth inhibition in assay [1] and in assay [4] were 96% (active) and 100% (active), respectively. In addition, the inhibition in assay [2] is 4%; in assay [3], -5%. The outcome in assay [5], in assay [6], in assay [7] and in assay [8] was inactive.

For `CCOc1ccc2nc(C)cc(NN=Cc3ccccc3Cl)c2c1`, the growth inhibition was 100% (active) in assay [1] and 101% (active) in assay [4]. In addition, the inhibition is 11% in assay [2] and -4% in assay [3]. Besides, the result in assay [5], in assay [6], in assay [7] and in assay [8] was inactive.

For `COc1ccc(-c2cccc(NC(=O)c3cccc(C#N)c3)c2)cc1CN(C)CCO`, the growth inhibition is 30% in assay [1] and 96% (active) in assay [4]. Moreover, the inhibition in assay [2] is 28%; in assay [3], -7%. Moreover, the outcome in assay [5], in assay [6], in assay [7] and in assay [8] was inactive.

Turning to `COc1ccc(C=Cc2cc(N)c3ccccc3n2)cc1`, the growth inhibition is 16% in assay [1] and 93% (active) in assay [4]. In addition, the inhibition was 38% in assay [2] and 5% in assay [3]. In addition, the result in assay [5], in assay [6], in assay [7] and in assay [8] was inactive.

As to `O=C(NC1CCN(Cc2ccccc2)CC1)c1ccc(-c2nc3cc(Cl)c(Cl)cc3[nH]2)c(F)c1`, the figures for the growth inhibition in assay [1] and in assay [4] were 83% (active) and 101% (active), respectively. Moreover, the inhibition in assay [2] is 4%; in assay [3], -2%. Moreover, the outcome in assay [5], in assay [6], in assay [7] and in assay [8] was inactive.

`O=C(Cc1ccc(F)cc1)NC1CCN(c2ccnc3cc(Cl)ccc23)C1` (configuration not stated): the growth inhibition is 85% (active) in assay [1] and 99% (active) in assay [4]. Moreover, the inhibition in assay [2] is -1%; in assay [3] it was 1%. Moreover, the result in assay [5], in assay [6], in assay [7] and in assay [8] was inactive.

For the molecule `Cc1cnc2ccc(NS(=O)(=O)c3sc4ccc(Cl)cc4c3C)cc2c1N1CCNCC1`, the growth inhibition is -1% in assay [1] and 99% (active) in assay [4]. Besides, the inhibition in assay [2] was -9%; in assay [3], 4%. Also, the result in assay [5], in assay [6], in assay [7] and in assay [8] was inactive.

For the molecule `COc1ccccc1NC(=O)Nc1cccc(-c2cccc(-c3nc4c(C)cccc4[nH]3)c2)c1`, the growth inhibition in assay [1] was 90% (active); in assay [4] it was 101% (active). The inhibition in assay [2] is 11%; in assay [3], -1%. Further, the result in assay [5], in assay [6], in assay [7] and in assay [8] was inactive.

For the molecule `CC(C)c1cn2c3c(cc(C(=O)N[C@@H](Cc4ccccc4)[C@H](O)CNC4CCOCC4)cc13)N(C)S(=O)(=O)CC2`, the values for the growth inhibition in assay [1] and in assay [4] were 99% (active) and 98% (active), respectively. The inhibition in assay [2] is 9%; in assay [3], -6%. Besides, the outcome in assay [5], in assay [6], in assay [7] and in assay [8] was inactive.

Values taken from PubChem BioAssay.
